# Laboratory results published in ChEMBL document CHEMBL3988442, “University of Dundee, Small-Polar-MMV Screening Library” (2021).
# Target: T1, Methionyl-tRNA synthetase, putative (Leishmania donovani (strain BPK282A1)) (UniProt E9BF75)
# T1 sequence (whole entry): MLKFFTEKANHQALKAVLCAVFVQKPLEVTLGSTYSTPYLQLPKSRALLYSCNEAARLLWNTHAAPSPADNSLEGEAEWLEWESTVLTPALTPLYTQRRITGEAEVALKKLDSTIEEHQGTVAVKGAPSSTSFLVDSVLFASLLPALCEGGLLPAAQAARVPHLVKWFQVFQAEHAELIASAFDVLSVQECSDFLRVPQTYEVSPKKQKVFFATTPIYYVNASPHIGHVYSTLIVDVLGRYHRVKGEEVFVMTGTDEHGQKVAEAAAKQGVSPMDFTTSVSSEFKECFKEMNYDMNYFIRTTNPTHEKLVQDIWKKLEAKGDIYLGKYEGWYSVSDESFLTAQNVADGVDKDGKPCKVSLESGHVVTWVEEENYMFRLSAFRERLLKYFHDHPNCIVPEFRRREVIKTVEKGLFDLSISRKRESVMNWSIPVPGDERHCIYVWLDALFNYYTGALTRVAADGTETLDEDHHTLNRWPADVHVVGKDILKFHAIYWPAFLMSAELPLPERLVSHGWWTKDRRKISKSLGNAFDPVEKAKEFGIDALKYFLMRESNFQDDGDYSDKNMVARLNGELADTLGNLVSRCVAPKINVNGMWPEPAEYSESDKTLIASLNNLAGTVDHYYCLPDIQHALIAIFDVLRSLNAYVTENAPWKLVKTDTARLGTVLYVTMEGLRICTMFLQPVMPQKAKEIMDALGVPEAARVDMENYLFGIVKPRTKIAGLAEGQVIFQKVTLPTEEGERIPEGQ
# Assay: Leishmania donovani Methionine tRNA synthetase (LdMetRS):v7. Dose response assay
# Type: functional
# Set-up: conc 80 nM, time 150 minutes
structure (smiles),measurement,setting,value
Clc1cc(Cl)cc(NCc2ccc3[nH]ncc3c2)c1,PXC50,MAX_EFFECT 28.48948375,< 2.7
NS(=O)(=O)c1cccnc1Nc1ccc(O)cc1,PXC50,MAX_EFFECT 5.185185185,< 4
CN(C)CCNc1nc(NCCO)c2cnn(C)c2n1,PXC50,MAX_EFFECT 2.277039848,< 4
Clc1cc(Cl)cc(CNC2COC2)c1,PXC50,MAX_EFFECT 15.10516252,< 2.7
Cc1cc(Nc2ncccc2S(N)(=O)=O)cc(C(F)(F)F)c1,PXC50,MAX_EFFECT 10.97804391,< 4
OCCNc1ccnc(Nc2cccc(C(F)(F)F)c2)n1,PXC50,"BOTTOM -3.630779809, HILLSLOPE 0.738811655, MAX_EFFECT 60.88631985, TOP 100.0",4.28
Cc1noc(CCNc2nc(NCCO)c3cnn(C)c3n2)n1,PXC50,MAX_EFFECT 0.580270793,< 4
COc1cc(NC(=O)c2cccs2)c2ncccc2c1,PXC50,MAX_EFFECT 11.11111111,< 4
Cn1cc(C(=O)N2CCc3ccccc32)c2ccccc21,PXC50,MAX_EFFECT 1.851851852,< 4
NS(=O)(=O)c1cccnc1NC1CCCC1,PXC50,MAX_EFFECT 6.986027944,< 4
c1ccc(-c2nc(N3CCOCC3)c3sccc3n2)cc1,PXC50,MAX_EFFECT 16.2962963,< 4
NS(=O)(=O)c1cccnc1Nc1ccc(F)cc1,PXC50,MAX_EFFECT 1.518026565,< 4
NS(=O)(=O)c1cccnc1Nc1cc(C(=O)O)cc(C(F)(F)F)c1,PXC50,MAX_EFFECT 6.165703276,< 4
CN(CCO)c1ccnc(Nc2ccc(F)c(F)c2)n1,PXC50,"BOTTOM 0.294483603, HILLSLOPE 0.87168646, MAX_EFFECT 90.28037383, TOP 97.37088088",5.27
OCCNc1nccc(Nc2ccc(F)c(F)c2)n1,PXC50,MAX_EFFECT 5.420560748,< 4
COc1ccc(OC)c(NC(=O)N2CCOc3ccc(C)cc32)c1,PXC50,MAX_EFFECT 7.777777778,< 4
COc1ccncc1NC(=O)N1CCCc2ccccc21,PXC50,MAX_EFFECT 36.98113208,< 4
Clc1cc(Cl)cc(NC2COC2)c1,PXC50,MAX_EFFECT 18.9292543,< 2.7
C[C@@H](CO)Nc1nc(Nc2ccc(F)c(F)c2)nc2c1cnn2C,PXC50,"BOTTOM 0.900407202, HILLSLOPE 1.012545194, MAX_EFFECT 78.11320755, TOP 96.15766895",4.67
OCCNc1ccnc(Nc2ccc(F)c(F)c2)n1,PXC50,"BOTTOM 2.684604701, HILLSLOPE 0.866541634, MAX_EFFECT 62.24299065, TOP 102.5858947",4.2
Cn1ncc2c(NC3CCC3)nc(Nc3ccc(F)c(F)c3)nc21,PXC50,"BOTTOM 4.327233824, HILLSLOPE 1.310483513, MAX_EFFECT 62.26415094, TOP 64.55009742",5.13
Clc1cc(Cl)cc(CNCc2ccc3[nH]ccc3c2)c1,PXC50,"BOTTOM 7.303470977, HILLSLOPE 1.421171765, MAX_EFFECT 85.85086042, TOP 90.87319761",4.04
OCCCNc1ccnc(Nc2ccc(F)c(F)c2)n1,PXC50,"BOTTOM 8.063501062, HILLSLOPE 0.925044522, MAX_EFFECT 61.50943396, TOP 93.0681126",4.25
Clc1cc(Cl)cc(NCc2c[nH]cn2)c1,PXC50,"BOTTOM -1.936831904, HILLSLOPE 1.590281355, MAX_EFFECT 96.5583174, TOP 100.0",3.41
Clc1cc(Cl)cc(NCc2cccnc2)c1,PXC50,"BOTTOM -6.720584862, HILLSLOPE 0.561777258, MAX_EFFECT 60.61185468, TOP 100.0",3.18
COc1cc(Nc2ncccc2S(N)(=O)=O)cc(C(F)(F)F)c1,PXC50,MAX_EFFECT 0.199600798,< 4
OCCNc1nccc(Cl)n1,PXC50,MAX_EFFECT 0.560747664,< 4
NS(=O)(=O)c1cccn2c1nc1cccnc12,PXC50,MAX_EFFECT 1.851851852,< 4
COC(=O)c1ccc(OC)c(NC(=O)N2CCOc3ccccc32)c1,PXC50,MAX_EFFECT 3.018867925,< 4
COc1ccccc1NC(=O)Nc1c[n+]([O-])ccc1OC,PXC50,MAX_EFFECT 3.018867925,< 4
C[C@@H](CO)Nc1ccnc(Cl)n1,PXC50,MAX_EFFECT 3.177570093,< 4
Cn1ncc2c(NCCO)nc(NCCO)nc21,PXC50,MAX_EFFECT 3.795066414,< 4
COc1ccccc1NC(=O)Nc1cc(C(N)=O)ccc1OC,PXC50,MAX_EFFECT 5.420560748,< 4
Cn1ncc2c(NCCO)nc(N3CCOCC3)nc21,PXC50,MAX_EFFECT 5.69259962,< 4
COc1ccc(Nc2ncccc2S(N)(=O)=O)cc1C(F)(F)F,PXC50,MAX_EFFECT 5.780346821,< 4
CN1CCN(c2nc(NCCO)c3cnn(C)c3n2)CC1,PXC50,MAX_EFFECT 6.165703276,< 4
Cn1ncc2c(NCCO)nc(NCC3CCCO3)nc21 (stereo unspecified),PXC50,MAX_EFFECT 7.969639469,< 4
CN(c1nc(NCCO)c2cnn(C)c2n1)C1CCS(=O)(=O)C1 (stereo unspecified),PXC50,MAX_EFFECT 9.248554913,< 4
Clc1cc(Cl)cc(NCCc2ccccc2)c1,PXC50,MAX_EFFECT 9.751434034,< 2.7
Cn1ncc2c(NCCO)nc(NCCc3ccccc3)nc21,PXC50,MAX_EFFECT 11.85185185,< 4
Cn1ncc2c(NCCO)nc(NC3CCOCC3)nc21,PXC50,MAX_EFFECT 17.34104046,< 4
COc1ccccc1NC(=O)Nc1nn(C)c2cccc(OC)c12,PXC50,MAX_EFFECT 17.77777778,< 4
CN1CCn2cc/c(=N\c3ccc(F)c(F)c3)nc21,PXC50,MAX_EFFECT 18.13084112,< 4
COc1cccc(NC(=O)N2CCOc3ccccc32)c1,PXC50,MAX_EFFECT 19.53578337,< 4
Cc1cnn(C)c1CNCc1cc(Cl)cc(Cl)c1,PXC50,MAX_EFFECT 20.07648184,< 2.7
COc1ccccc1NC(=O)NC1CCCCC1,PXC50,MAX_EFFECT 21.47001934,< 4
Clc1cc(Cl)cc(CNCc2cccnc2)c1,PXC50,MAX_EFFECT 23.51816444,< 2.7
Cc1cnn(C)c1CNc1cc(Cl)cc(Cl)c1,PXC50,MAX_EFFECT 23.51816444,< 2.7
Clc1cc(Cl)cc(CNCc2c[nH]cn2)c1,PXC50,MAX_EFFECT 24.66539197,< 2.7
Cc1cc(CNCc2cc(Cl)cc(Cl)c2)no1,PXC50,MAX_EFFECT 24.66539197,< 2.7
C[C@H](CO)Nc1ccnc(Nc2cccc(F)c2)n1,PXC50,MAX_EFFECT 26.58959538,< 4
C[C@@H](CO)Nc1ccnc(Nc2cccc(F)c2)n1,PXC50,MAX_EFFECT 30.05780347,< 4
Oc1ccccc1-c1nc(Nc2ccccc2Cl)c2ccccc2n1,PXC50,MAX_EFFECT 30.74074074,< 4
CC(NCc1cc(Cl)cc(Cl)c1)C1CCCN(C(=O)OC(C)(C)C)C1 (stereo unspecified),PXC50,MAX_EFFECT 36.52007648,< 2.7
CCNc1nc(C#N)nc(Nc2ccccc2)n1,PXC50,MAX_EFFECT 38.88888889,< 4
Clc1cc(Cl)cc(CNCc2ccccn2)c1,PXC50,MAX_EFFECT 45.69789675,< 2.7
Cn1ncc2c(NC3CC3)nc(Nc3ccc(F)c(F)c3)nc21,PXC50,MAX_EFFECT 47.9245283,< 4
CS(=O)(=O)N1CCN(c2ccc3ccc(C(=O)NCC4CC4)cn23)CC1,PXC50,"BOTTOM 3.917889821, HILLSLOPE 2.161741125, MAX_EFFECT 61.66007905, TOP 61.91262666",4.97
same,PXC50,"BOTTOM -0.968460018, HILLSLOPE 1.661925269, MAX_EFFECT 62.22222222, TOP 66.45309128",4.79
CCc1cc2c(NCCCN(C)C)nc(-c3ccccc3)nc2s1,PXC50,MAX_EFFECT 10.07371007,< 4
same,PXC50,MAX_EFFECT 10.55276382,< 4
